PubChem BioAssay (NCATS)
Results filed as inconclusive are left out. The source made the active and inactive calls. Calls come from the whole dose curve; as a rule, active = well fitted inhibition curve with a large enough effect; inconclusive = small, poorly fitted or top-dose-only effect; inactive = flat fitted curve, though single readings scatter.

How the values were obtained:
Test in all cases: Cytotoxic Profiling of Annotated Libraries Using Quantitative High-Throughput Screening (AID 1296008); note: nearly all actives have a fitted effect of over 60% in size
Conditions in all cases: Five cell lines viability, CellTiter-Glo ATP luminescence, 48-72 h; max response: active compounds read low
[1] = test system: CRL-7250
In short: (§1)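 Compounds were pin-transferred onto cells and incubated 48 or 72 hr at 37 degree Celsius, 95% humidity. CellTiter-Glo was added, plates sat 10 min at room temperature, then ATP-coupled luminescence was imaged as the viability read-out.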

[2] = test system: HaCat
In short: as §1

[3] = test system: KB-3-1
In short: as §1

[4] = test system: NIH3T3
In short: as §1
% is set by controls: 0 for no effect and ±100 for the full control effect; potency is the fitted concentration of half-maximal effect.

c1cc(-c2cnn3cc(-c4ccc(N5CCNCC5)cc4)cnc23)c2cccnc2c1
active: Potency [3] 4.11 µM
inactive: outcome [1] | max response [2] 0.937% | max response [4] -2.87%

Nc1nc2c(cnn2CCCc2ccc(O)cc2)c2nc(-c3ccco3)nn12
inactive: outcome [1] | max response [2] -2.77% | max response [3] 8.63% | max response [4] 3.84%

COCCCNC(=O)c1ccc(Cn2c(=O)c3ccccc3n(Cc3ccc(C(C)C)cc3)c2=O)cc1
inactive: max response [1] -3.32% | max response [2] 1.44% | outcome [3] | max response [4] 4.09%

COc1cc2ncnc(Nc3ccc(F)c(Cl)c3)c2cc1O
inactive: outcome [1] | max response [3] -4.6% | outcome [4]
active: Potency [2] 1.3 µM

COc1c2c(nc3occc13)C(CC=C(C)C)(OC)C(O)CC2 (stereo unspecified)
inactive: max response [1] -11.5% | max response [2] -1.05% | max response [3] -4.13% | max response [4] -1.61%

COc1c(C)cc(NC(=O)c2nn(Cc3ccc(F)cc3)c3c2CN(C(=O)c2ccc[nH]2)C[C@]3(C)C(N)=O)cc1C
inactive: max response [1] -1.93% | max response [2] -0.617% | outcome [3] | max response [4] -14%

CCCC(CCC)C(=O)NCc1ccc2c(cnn2-c2ccccc2OC)c1
inactive: max response [1] -29.2% | max response [2] 3.89% | max response [3] -13.4% | max response [4] 0.011%

OC1(CN2CCC(COc3noc4cccc(O[C@@H]5CCOC5)c34)CC2)CCOCC1
inactive: max response [1] -0.0295% | max response [2] -23.1% | max response [3] 2.03% | max response [4] -22.8%

Cc1c(C(=O)NCc2cccnc2)nn(-c2ccc(Cl)cc2Cl)c1-c1ccc(Cl)cc1
inactive: outcome [1] | max response [2] -13.1% | max response [3] -24% | max response [4] -4.76%

Cc1ccc(N2CCN(CCC3NC(=O)c4ccccc43)CC2)cc1C (stereo unspecified)
inactive: max response [1] 4.52% | max response [2] -0.27% | max response [3] -2.29% | max response [4] 0.934%

Cc1c(F)ccc(C(=O)Nc2cc([N+](=O)[O-])ccc2N2CCN(C)CC2)c1Cl
inactive: max response [1] 1.68% | max response [2] 0.293% | outcome [3] | max response [4] 1.43%

C[C@H]1CO[C@@H]2Cn3cc(C(=O)NCc4ccc(F)cc4F)c(=O)c(O)c3C(=O)N12
inactive: max response [1] -9.56% | max response [2] 1.95% | max response [3] -18.7% | max response [4] 2.62%

CC(=O)OC/C(=C/C(=O)O)CC[C@@H]1C(C=O)=CC[C@@H]2C(C)(C)CCC[C@@]12C
inactive: max response [1] 4.87% | max response [2] 3.05% | max response [3] 3.67% | max response [4] 3.58%

C[C@@H]1C[C@H]2O[C@@]3(O[C@@H]2C(C)(C)O)C(O)[C@@]2(C)C4CCC5C(C)(C)[C@@H](O[C@H]6OC[C@H](O)[C@@H](O)[C@@H]6O)CC[C@@]56C[C@@]46CC[C@]2(C)C13 (stereo partly specified)
inactive: max response [1] 1.57% | max response [2] -16.2% | max response [3] -6.46% | max response [4] -0.0399%

N#Cc1cc(C2=Nc3ccc(Br)cc3NC(=O)C2)ccn1
inactive: max response [1] -3.76% | max response [2] 4.97% | max response [3] 4.39% | outcome [4]

COC(=O)CC[C@@H](C)C1CCC2C3CCC4C[C@H](OC(C)=O)CCC4(C)C3C[C@H](O)C21C (stereo partly specified)
inactive: max response [1] -0.684% | max response [2] -5.91% | max response [3] 9.49% | outcome [4]

C=C(COC(=O)C(O)C(O)CN)C12OC1C1(C)C(=CC2=O)C(O)C(O)CC1C (stereo unspecified)
inactive: max response [1] -7.2% | max response [2] 0.561% | outcome [3] | outcome [4]

COc1cc2c(c(OC)c1CC=C(C)C)C[C@H](c1ccc(O)c(CC=C(C)C)c1O)CO2
inactive: max response [1] 2.21% | max response [2] -6.86% | max response [3] -4.62% | max response [4] -5.48%

C=C(C)C(=O)O[C@H]1[C@H]2C(=C)C(=O)O[C@@H]2/C=C(\CO)CC/C=C(/C=O)[C@@H]1O
inactive: max response [1] -17.3% | max response [2] -13.6% | outcome [3] | max response [4] -6.9%

C[C@@H]1O[C@@H](O[C@H]2[C@H](OC(=O)[C@]34CCC(C)(C)C[C@H]3C3=CCC5[C@@]6(C)C[C@H](O)[C@H](O[C@@H]7O[C@H](C(=O)O)[C@@H](O)[C@H](O)[C@H]7O)[C@@](C)(CO)C6[C@H](O)C[C@@]5(C)[C@]3(C)C[C@H]4O)O[C@@H](CO)[C@@H]2O)[C@H](O)[C@H](O)[C@H]1O[C@@H]1OC[C@@H](O)[C@H](O[C@H]2OC[C@](O)(CO)[C@H]2O)[C@H]1O (stereo partly specified)
inactive: outcome [1] | max response [2] -2% | max response [3] -0.0365% | max response [4] -0.318%

O=C(O)CCc1nccc2c1[nH]c1ccccc12
inactive: max response [1] -19.9% | max response [2] 3.67% | outcome [3] | max response [4] -2.87%

CC(=O)[C@H]1CC[C@H]2[C@@H]3CC=C4C[C@@H](OS(=O)(=O)O)CC[C@]4(C)[C@H]3CC[C@]12C
inactive: outcome [1] | max response [2] 1.57% | max response [3] 2.57% | max response [4] -4.15%

CO[C@@H]1[C@H](O)CCC2(CO2)[C@H]1[C@@]1(C)O[C@@H]1CC=C(C)C (stereo partly specified)
inactive: max response [1] -6.79% | max response [2] -1.46% | outcome [3] | max response [4] -13.7%

CCOC(=O)N1c2ccc(C(F)(F)F)cc2C(N(Cc2cc(C(F)(F)F)cc(C(F)(F)F)c2)C(=O)OC)CC1CC (stereo unspecified)
inactive: max response [1] -2.53% | max response [2] -2.39% | max response [3] -0.758% | max response [4] 3.11%

CC(C)(CO)c1cc2cc(NC(=O)C3(c4ccc5c(c4)OC(F)(F)O5)CC3)c(F)cc2n1CC(O)CO (stereo unspecified)
inactive: outcome [1] | max response [2] -17.2% | outcome [3] | max response [4] -6.55%

Cc1[nH]c2ccccc2c1CCNCc1ccc(/C=C/C(=O)NO)cc1
active: Potency [1] 0.517 µM | Potency [2] 0.184 µM | Potency [3] 0.082 µM | Potency [4] 0.366 µM

CCCCc1ccc(NS(=O)(=O)c2ccc(F)cc2)cc1
inactive: outcome [1] | max response [2] -1.98% | max response [3] 4.06% | outcome [4]

CC[C@@H]1C[C@]1(NC(=O)[C@@H]1C[C@@H]2CN1C(=O)[C@H](C(C)(C)C)NC(=O)OCC(C)(C)CCCCc1cccc3c1CN(C3)C(=O)O2)C(=O)NS(=O)(=O)C1CC1
inactive: max response [1] -9.24% | max response [2] -6.71% | max response [3] -19.5% | outcome [4]

COC1CC(=O)C23C(=O)NC(CC(C)C)C2C(C)C(C)=CC3/C=C(\C)CCCC1O (stereo unspecified)
inactive: max response [1] -6.23% | max response [2] 3.61% | max response [3] 1.14% | max response [4] -14.9%

COCCN(C(=O)c1cc(OC)c(OC)c(OC)c1)c1nc(-c2ccccc2)cs1
inactive: max response [1] -0.0444% | max response [2] 0.0568% | max response [3] 5.9% | max response [4] 3.38%

Clc1ncoc1-c1c[nH]c2ccccc12
inactive: outcome [1] | max response [2] -17.9% | max response [3] 7.62% | max response [4] -6.46%

CC1(CO)CC(O)[C@]2(C(=O)O)CCC34CC3(C=CC3[C@]5(C)C(CC[C@]34C)C(C)(CO)[C@@H](O)[C@H](O)[C@@H]5O)C2C1 (stereo partly specified)
inactive: max response [1] -11.7% | max response [2] -0.72% | outcome [3] | max response [4] -3.3%

C=CCC1=C[C@]2(OC)[C@H](C)[C@@H](c3ccc4c(c3)OCO4)O[C@]2(OC)CC1=O
inactive: max response [1] -2.76% | max response [2] -12.1% | max response [3] -2.11% | max response [4] 1.18%

C[C@H](Nc1cc2c(-c3ccc4c(c3)OCO4)noc2cn1)c1ccccc1
inactive: max response [1] 3% | max response [2] -9.56% | outcome [3] | max response [4] -4.93%

C[C@@H](NC(=O)[C@H](O)c1cc(F)cc(F)c1)C(=O)N[C@@H]1C(=O)N(C)c2ccccc2-c2ccccc21
inactive: max response [1] 0.116% | max response [2] -11.4% | max response [3] 5.92% | max response [4] -0.195%

Cc1cn2c(n1)Cc1ccc(Cl)cc1C(c1ccc(N)cc1)=N2
inactive: max response [1] -3.82% | max response [2] 1.21% | max response [3] 1.16% | max response [4] -15.7%

CC(=O)OC[C@]12[C@H](OC(C)=O)[C@H](OC(=O)c3ccccc3)[C@@H]3[C@@H](OC(C)=O)[C@]1(OC3(C)C)[C@H](C)C[C@H](OC(C)=O)[C@@H]2OC(=O)c1ccccc1
inactive: outcome [1] | max response [2] -0.678% | max response [3] 4.67% | max response [4] 3.09%

O=C(NCCCNC(=O)c1ccc[nH]c1=O)c1cc(-c2ccccc2)on1
inactive: max response [1] -21.2% | max response [2] -1.65% | max response [3] -25.1% | max response [4] 2.72%

CC(=O)OC1C(=O)C2C3OCC4=C3[C@@](C)(CC[C@@H]4O)CC[C@]2(C)[C@H]1C(C)C (stereo partly specified)
inactive: max response [1] 0.411% | max response [2] -13.7% | max response [3] 4.67% | max response [4] 1.97%

N#Cc1ccc(COC[C@H]2O[C@@H](n3c(NCc4ccc(Cl)c(Cl)c4)nc4c(N)ncnc43)[C@H](O)[C@@H]2O)cc1
inactive: outcome [1] | max response [2] -23% | max response [3] 2.86% | max response [4] -0.0303%

COc1c(C(C)C)c(O)c(O)c2c1C(OC)[C@H]1OC(=O)[C@@]23CCCC(C)(C)[C@H]13 (stereo partly specified)
inactive: outcome [1] | max response [2] -9.13% | outcome [3] | max response [4] -6.75%

Fc1ccc(-c2nc(-c3ccccc3F)[nH]c2-c2ccncc2)cc1
inactive: max response [1] 3.37% | max response [2] 4.02% | outcome [3] | max response [4] 4.47%

Nc1nc2c(s1)CCN(Cc1ccc(Cl)cc1)CC2
inactive: outcome [1] | max response [2] -24.3% | max response [3] 6.96% | max response [4] 0.621%

COc1cc(-c2nc(N[C@H](CO)Cc3ccccc3)ccc2C(=O)NCCOc2ccccc2)cc(OC)c1OC
inactive: max response [1] 4.02% | max response [2] -1.78% | max response [3] 7.13% | max response [4] -3.25%
